# Source: PubChem BioAssay (NCATS)
# Results filed as inconclusive are left out. Calls of active or inactive are those of the source. Calls follow the shape of the dose curve; as a rule, active = well fitted inhibition curve with a large enough effect; inconclusive = small, poorly fitted or top-dose-only effect; inactive = flat fitted curve, though single readings scatter.
# Tested on: CRL-7250
# Experiment: qHTS assay to identify novel small-molecules to repurpose for Merkel cell carcinoma treatment (AID 1296009); also: nearly all actives have a fitted effect of over 60% in size
# Conditions: MCC and control cell lines, CellTiter-Glo viability, 72 h; series mostly up to 92 µM; activity change, negative = cytotoxicity: at the top concentration
# Summary of the method: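 Luminescence from CellTiter-Glo, read 10 min after addition at room temperature, reported viability following a 72 hr, 37 degree celsius treatment with NPC or MIPE compounds in titration; values normalized to plate controls.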
row,SMILES,outcome
1,C[C@@H]1C(=O)O[C@H]2[C@H]1CC[C@@]1(C)C(=O)C=C[C@](C)(O)[C@H]21,inactive
2,C/C=C(\C)C(=O)OC[C@H]1O[C@@H](O[C@H]2[C@@H](O[C@H]3O[C@H](CO)[C@@H](O)[C@H](O)[C@H]3O[C@@H]3O[C@H](CO)[C@@H](O)[C@H](O)[C@H]3O)O[C@H](COC(=O)/C(C)=C/C)[C@@H](O)[C@@H]2O)[C@H](O)[C@@H](O)[C@@H]1O,inactive [at 9.27 µM]
3,COc1cc(C(O)C(CO)Oc2ccc(CCCO[C@@H]3O[C@@H](C)[C@H](O)[C@@H](O)[C@H]3O)cc2OC)ccc1O (stereo not given in full),inactive [at 17.4 µM]
4,COC1CCCC/C(C)=C/C2C=C(C)C(C)C3C(CC(C)C)NC(=O)C23C(=O)C1 (stereo not given),inactive [at 17.4 µM]
5,CCCCCCCOc1cc2c(cc1/C(C)=C/c1ccc(C(=O)O)cc1)C(C)(C)CCS2(=O)=O,inactive
6,CC12CCC3c4ccc(O)cc4CCC3C1CCC2OC1OC(C(=O)O)C(O)C(O)C1O (stereo not given),inactive
7,C[C@H]1[C@H](C)CC[C@]2(C(=O)O)CC[C@]3(C(=O)O)C(=CCC4[C@@]5(C)CC[C@H](O[C@@H]6O[C@@H](C)[C@H](O)[C@@H](O)[C@H]6O)C(C)(C)C5CC[C@]43C)[C@H]12 (stereo not given in full),inactive [at 17.4 µM]
8,CC(=O)C1=C(O)C=C2Oc3c(C(C)=O)c(O)c(C)c(O)c3[C@]2(C)C1=O,inactive
9,COc1ccc(/C=C\C(=O)O)c(O[C@@H]2O[C@H](CO)[C@@H](O)[C@H](O)[C@H]2O)c1,inactive
10,COc1cc(/C=C/C(=O)O[C@H]2[C@H](O)[C@@H](CO)O[C@@]2(CO)O[C@H]2O[C@H](CO)[C@@H](O)[C@H](O)[C@H]2O)cc(OC)c1O,inactive [at 17.4 µM]
